# The entries come from a sample that favours hits as a whole.
# mcGAS MS inh: blocks mouse cGAS cGAMP production; Q8C6L5; recombinant mouse cGAS, cGAMP by RapidFire MS; inhibition, % at 12.5 µM; 130,000 tested, 0.18% active; AID 1259397;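 active means inhibition of cGAS enzyme activity at or above 60%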;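 further: enzyme stimulated by 45 bp dsDNA with ATP and GTP substrates; cGAMP share of summed cGAMP plus half ATP and half GTP signals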
# Target sequence (Q8C6L5 whole entry, looked up): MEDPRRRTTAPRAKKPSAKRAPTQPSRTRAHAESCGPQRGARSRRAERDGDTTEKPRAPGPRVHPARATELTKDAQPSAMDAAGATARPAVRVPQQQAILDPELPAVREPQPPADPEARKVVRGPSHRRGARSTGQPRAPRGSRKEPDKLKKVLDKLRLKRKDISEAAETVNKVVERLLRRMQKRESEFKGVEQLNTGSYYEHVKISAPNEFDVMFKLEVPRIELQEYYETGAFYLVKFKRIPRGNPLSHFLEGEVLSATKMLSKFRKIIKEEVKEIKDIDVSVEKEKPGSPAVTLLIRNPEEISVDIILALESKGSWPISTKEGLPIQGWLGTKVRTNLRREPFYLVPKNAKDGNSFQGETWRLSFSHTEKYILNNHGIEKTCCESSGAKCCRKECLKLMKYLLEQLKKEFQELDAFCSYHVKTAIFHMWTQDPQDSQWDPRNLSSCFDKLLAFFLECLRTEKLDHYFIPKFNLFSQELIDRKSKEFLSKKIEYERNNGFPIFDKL
# The depositor's hits bear a star; ! = not active in a repeat.
SMILES,mcGAS MS inh
CCN(CC)CCN1CC(=O)N2CC[C@@H](O)C[C@H]2C1=O,1
Nc1nc2ncc(CNc3ccc(C(=O)N[C@@H](CCC(=O)O)C(=O)O)cc3)nc2c(=O)[nH]1,82*!
CC(=NCCc1ccccc1)c1c(C(F)(F)F)[nH]n(-c2nc3ccccc3s2)c1=O,6
CCOc1ccc2nc(NC(=O)CC)sc2c1,-5
CCOC(=O)CCC(=O)OC1C(OC2C(C)C(OC3CC(C)(OC)C(O)C(C)O3)C(C)C(=O)OC(CC)C(C)(O)C(O)C(C)C(=O)C(C)CC2(C)O)OC(C)CC1N(C)C (configuration not stated),99*
O=C1CCC2(CCN1)CCN(S(=O)(=O)c1ccc3ccccc3c1)CC2,-6
OCc1cn(-c2ccccc2Cl)nn1,94*
CC(C)(C)OC(=O)N1CCC(NCCc2ccc(Cl)cc2)C1 (configuration not stated),-8
CCOc1ncccc1-c1ccc2nc(C(C)O)[nH]c2c1 (configuration not stated),-24
COCCN1CCN(C(=O)CCc2nnc(CCc3ccc(OC)cc3)o2)CC1,-2
CC(C)(C)c1nn(CN2CCC(C(=O)NCc3ccccc3)CC2)c(=S)o1,0
O=C1Oc2ccccc2C(=O)C1=CN1CCCCC1,14
O=C(Nc1cccc(-c2nnco2)c1)C1CCCCC1,-1
CCOc1cc(C2=NN(c3ccc(C)cc3)C(=O)CC2)ccc1O,8
CCC(=O)O[C@H]1[C@H](O[C@@H]2[C@@H](C)[C@H](O[C@H]3C[C@@](C)(OC)[C@@H](O)[C@H](C)O3)[C@@H](C)C(=O)O[C@H](CC)[C@@](C)(O)[C@H](O)[C@@H](C)C(=O)[C@H](C)C[C@@]2(C)O)O[C@H](C)C[C@@H]1N(C)C,0
COC(=O)CSc1nc2nc(-c3ccccc3)cc(=O)n2[nH]1,3
CCN(CC)CCNC(=O)c1cnc(C(C)(C)C)s1,-20
CC(Nc1nc(-c2cccs2)nc2ccccc12)C1CCCO1 (configuration not stated),-1
NC(=S)N=Nc1ccc(NN=C(N)N)cc1,79*
O=C(CCc1nnc(Cc2ccc3c(c2)OCO3)o1)N1CCc2ccccc2C1,6
CCOC(=O)c1nn(-c2cccc(C)c2)c(=O)c2c(N)scc12,4
CCOC(=O)NC(CNC(=O)c1cncc(Br)c1)CC(C)C (configuration not stated),0
O=C(OCc1cc(=O)oc2ccc3ccccc3c12)c1cc2ccccc2o1,0
O=C1CN(c2ccc(C(=O)N3CCCN(c4ncccn4)CC3)cn2)CCN1,-7
O=C(O)c1sc(Br)c(I)c1I,78*
SMILES,mcGAS MS inh
Cc1ccc2c(N)cccc2n1,-4
CCOC(=O)CCc1ccc(C(=O)C(F)(F)F)o1,-8
CCc1nc(C)c(C(=O)Nc2cc(C(=O)N(CC)CC)ccc2Cl)o1,-13
Cc1ccccc1CC(C)(C)NC(=O)NCCn1ccnc1,-5
NCC1CCN(Cc2cnc(-c3cccc4ccccc34)nc2)C1 (configuration not stated),5
CCc1nc(C)sc1C(=O)N1CCc2c(nc(C)nc2N2CCCC2)C1,-6
CN(C)CC(C)(C)CN1CCC(O)(c2cccc(C(F)(F)F)c2)CC1,-4
Cc1ccc(C(NC(=O)C2=COCCO2)c2cccs2)cc1 (configuration not stated),-9
Cc1cc([N+](=O)[O-])ccc1NP1(=O)C(=C2N(C)c3ccccc3C2(C)C)C=NN1c1ccccc1 (configuration not stated),1
CN(CC(=O)Nc1ccc(N2CCOCC2)cc1)C(=O)COc1ccccc1C#N,69*
COc1cc(Cl)cc2cc(C(=O)N3CC[C@@H](N)[C@@H](OC)C3)oc12,-6
CC(=O)C1(C)N(O)C(C)(C)C(c2ccc(Cl)cc2)=[N+]1[O-] (configuration not stated),-1
O=C1C=CC(=O)N1c1cc(Cl)cc(Cl)c1,67*
COc1cccc(-c2ccc3c(c2)N(Cc2ccc(F)cc2)C(=O)C(C)S3)c1 (configuration not stated),-10
OC1CCCCC1NCc1csc(-c2cccs2)n1 (configuration not stated),-7
CN(Cc1cnc2nc(N)nc(N)c2n1)c1ccc(C(=O)N[C@@H](CCC(=O)O)C(=O)O)cc1,24
Cc1cccc(CNC(=O)c2sc(=O)n(Cc3ccccc3F)c2C)c1,-9
N#Cc1cc(I)c(O)c([N+](=O)[O-])c1,95*
Cc1cc(O)c(-c2ccn[nH]2)c(=O)o1,-3
CC(=O)N1CCCN(c2ccncc2N)CC1,-2
O=C(OC[C@H]1O[C@H](OC(=O)c2cc(O)c(O)c(OC(=O)c3cc(O)c(O)c(O)c3)c2)[C@H](OC(=O)c2cc(O)c(O)c(OC(=O)c3cc(O)c(O)c(O)c3)c2)[C@@H](OC(=O)c2cc(O)c(O)c(OC(=O)c3cc(O)c(O)c(O)c3)c2)[C@@H]1OC(=O)c1cc(O)c(O)c(OC(=O)c2cc(O)c(O)c(O)c2)c1)c1cc(O)c(O)c(OC(=O)c2cc(O)c(O)c(O)c2)c1,96*
Cc1ccc(NC(=O)CN2C(=O)c3ccccc3S2(=O)=O)c(Cl)c1,-9
Nc1c2ccccc2nc2ccccc12,78*!
O=c1[nH]c2c(-c3nc4ccccc4s3)c(O)cn2c2sc3c(c12)CCCC3,-8
O=C1OC2C3CCC(C1[C@H]3CO)[C@H]2I (some centres not stated),-5
SMILES,mcGAS MS inh
CC(=O)NC(C(=O)Nc1ncc(Cc2cc(F)cc(F)c2)s1)C(C)C (configuration not stated),-3
CN1OCC(S(=O)(=O)N2CCc3ccccc3C2)C1c1cccc(F)c1F (configuration not stated),-5
O=C(/C=C/c1ccco1)Nc1[nH][nH]c(=O)c1-c1ccccc1,-14
CCOc1ccc(C2(C)NC(=O)N(Cc3cc(Cl)c4c(c3)OCCCO4)C2=O)cc1 (configuration not stated),-4
COc1cc(C)c(S(=O)(=O)Nc2c(F)cccc2F)cc1OC,87*
CC1C(c2ccc(Cl)cc2)=[N+]([O-])C(C)(c2ccccc2)N1O (configuration not stated),-8
C/C(=N\N1CCN(C)CC1)c1c(C(F)(F)F)[nH]n(-c2nc3ccccc3s2)c1=O,-2
O=[N+]([O-])c1cccc2nc(C=Cc3cc(Br)cs3)ccc12,-5
CCc1ccc(-n2c(C)cn3c4c(=O)n(C(C)C(C)=O)c(=O)n(C)c4nc23)cc1 (configuration not stated),-4
COc1ccccc1NS(=O)(=O)c1cc(F)ccc1F,4
COc1ccc(OCCSCc2nc3sc4c(c3c(=O)[nH]2)CCC(C)C4)cc1 (configuration not stated),-2
O=c1oc2c(O)c(O)cc3c(=O)oc4c(O)c(O)cc1c4c23,93*
CSC1(c2ccc(C)cc2)CC(C)=C(C)CS1=O (configuration not stated),-9
Cc1n[nH]c(C)c1NC(=O)Cn1cc(S(=O)(=O)N2CCCC2)ccc1=O,5
O=C(O)CC12CSc3[nH]c(=O)sc3C1c1ccccc1OC2=O (configuration not stated),13
CCCn1cc(NC(=O)c2cc(-c3ccccc3)on2)cn1,72*
CN1C(CCl)Nc2cc(Cl)c(S(N)(=O)=O)cc2S1(=O)=O (configuration not stated),-6
COc1cc(C=C2SC(=S)NC2=O)cc(OC)c1OC,21
NS(=O)(=O)c1cc2c(cc1Cl)NCNS2(=O)=O,-1
COC(=O)C1CCN(C(c2cccc(OC)c2)C2Sc3nc(C)nn3C2=O)CC1 (configuration not stated),-9
NC(=O)c1c(NC(=O)CN2CCOCC2)sc2c1CCC2,-8
CC(C)n1nccc1NC(=O)COc1ccccc1C#N,3
CCOc1ccc(C(=O)N2CCN(c3ncccn3)CC2)cc1,-1
CCOC(=O)c1[nH]nc2c1C(=O)N(CC)C2=O,62*
